# Laboratory results: PubChem BioAssay (NCATS)
# Values joined by “and” are separate entries in the source; they are usually repeats but may differ in a detail not shown here. Equal values may be shown once. Inconclusive results are not listed. Entries that show only a call come without a potency. Some compounds were tested as several samples or in several runs, with calls that do not always agree. Active and inactive are the calls of the source. Unless noted, calls come from the whole dose curve; as a rule, active = well fitted curve in the direction sought with a large enough effect; inconclusive = small, poorly fitted or top-dose-only effect, or another doubt; inactive = no such curve, though single readings can be large; an effect the other way counts as inactive or inconclusive.
# Key:
# [1] = biological target: Voltage-gated inwardly rectifying potassium channel KCNH2 (Homo sapiens) (UniProt Q12809); assay: qHTS Assay for Small Molecule Inhibitors of the Human hERG Channel Activity (AID 588834);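 note: lower thallium flux fluorescence means stronger hERG block; nearly all actives have a fitted effect of over 50% in size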; note: potency is the fitted concentration of half-maximal effect
# Sequence of Voltage-gated inwardly rectifying potassium channel KCNH2 (Homo sapiens) (Q12809 whole entry, looked up): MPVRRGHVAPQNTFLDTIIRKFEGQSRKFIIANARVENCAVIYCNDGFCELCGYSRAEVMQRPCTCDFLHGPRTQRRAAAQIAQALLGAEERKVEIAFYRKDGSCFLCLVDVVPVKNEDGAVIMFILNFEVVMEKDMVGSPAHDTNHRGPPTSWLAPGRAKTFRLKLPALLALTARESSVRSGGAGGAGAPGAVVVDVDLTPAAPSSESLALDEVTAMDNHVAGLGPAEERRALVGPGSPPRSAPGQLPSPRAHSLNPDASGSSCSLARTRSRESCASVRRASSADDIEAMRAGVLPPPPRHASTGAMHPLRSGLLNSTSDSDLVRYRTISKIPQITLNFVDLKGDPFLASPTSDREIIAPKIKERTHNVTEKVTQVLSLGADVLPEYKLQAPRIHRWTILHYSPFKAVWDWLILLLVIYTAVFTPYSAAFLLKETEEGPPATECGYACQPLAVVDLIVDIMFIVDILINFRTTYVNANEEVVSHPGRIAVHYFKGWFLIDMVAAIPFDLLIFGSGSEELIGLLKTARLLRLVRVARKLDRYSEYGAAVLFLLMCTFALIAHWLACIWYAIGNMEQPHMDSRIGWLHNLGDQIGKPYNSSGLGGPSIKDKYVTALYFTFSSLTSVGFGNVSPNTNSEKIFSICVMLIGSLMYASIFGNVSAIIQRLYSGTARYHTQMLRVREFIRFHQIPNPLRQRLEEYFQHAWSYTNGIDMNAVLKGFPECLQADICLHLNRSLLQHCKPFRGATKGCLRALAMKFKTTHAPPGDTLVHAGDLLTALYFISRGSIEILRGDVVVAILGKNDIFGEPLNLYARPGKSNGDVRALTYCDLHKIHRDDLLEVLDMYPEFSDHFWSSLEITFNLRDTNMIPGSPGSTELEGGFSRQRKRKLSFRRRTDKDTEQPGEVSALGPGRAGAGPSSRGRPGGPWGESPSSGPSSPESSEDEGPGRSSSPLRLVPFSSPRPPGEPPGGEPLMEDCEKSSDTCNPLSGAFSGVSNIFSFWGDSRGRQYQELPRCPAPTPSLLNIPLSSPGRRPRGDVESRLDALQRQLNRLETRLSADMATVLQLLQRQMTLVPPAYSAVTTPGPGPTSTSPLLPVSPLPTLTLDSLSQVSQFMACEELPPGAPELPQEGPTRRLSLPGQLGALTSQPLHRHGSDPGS
# Summary of the method: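 Homogeneous FluxOR thallium flux assay using hERG-expressing U2OS cells (BacMam). Compound treatment about 10 minutes preceded stimulation; reduced fluorescence taken as channel block.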
# [2] = biological target: Luciferin 4-monooxygenase (Photinus pyralis) (UniProt P08659); assay: Biochemical firefly luciferase enzyme assay for NPC (AID 624030);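 note: purified P. pyralis luciferase at 10 nM with luciferin and ATP substrate; series mostly up to about 59 µM; nearly all actives have a fitted effect of over 70% in size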
# Sequence of Luciferin 4-monooxygenase (Photinus pyralis) (P08659 whole entry, looked up): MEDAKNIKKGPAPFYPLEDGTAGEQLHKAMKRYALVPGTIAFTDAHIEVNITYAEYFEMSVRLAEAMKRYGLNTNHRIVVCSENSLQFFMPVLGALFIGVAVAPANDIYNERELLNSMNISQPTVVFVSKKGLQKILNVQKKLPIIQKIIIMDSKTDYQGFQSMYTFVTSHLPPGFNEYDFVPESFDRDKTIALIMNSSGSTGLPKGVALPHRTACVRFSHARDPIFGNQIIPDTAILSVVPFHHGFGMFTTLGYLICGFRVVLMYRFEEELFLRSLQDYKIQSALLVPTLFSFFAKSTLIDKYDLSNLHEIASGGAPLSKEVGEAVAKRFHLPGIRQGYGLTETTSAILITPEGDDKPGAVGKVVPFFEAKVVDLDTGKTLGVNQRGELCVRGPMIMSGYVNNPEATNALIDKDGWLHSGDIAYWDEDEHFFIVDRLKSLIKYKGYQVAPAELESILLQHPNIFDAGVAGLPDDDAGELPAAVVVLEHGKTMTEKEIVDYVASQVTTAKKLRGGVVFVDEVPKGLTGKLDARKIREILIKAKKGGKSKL
# Summary of the method: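 Counter-screen for direct inhibition of the luciferase enzyme by approved-drug library compounds, run at 10 nM enzyme in 50 mM Tris acetate (final). Luminescence was read within 5 min of enzyme-buffer addition and normalized to PTC124 versus DMSO (0%).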
# [3] = S16 Schwann cell PMP22 intronic element firefly luciferase assay (AID 624032); note: nearly all actives have a fitted effect of over 30% in size; note: potency is the fitted concentration of half-maximal effect
# Summary of the method: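 Rat S16 Schwann cells stably carrying a PMP22 intronic element-driven Fluc reporter were seeded overnight, then exposed to compounds for 24 h at 37 °C. Luminescence was normalized to PTC124 (positive control) and DMSO (0% activity).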
# [4] = S16 Schwann cell PMP22 intronic element beta-lactamase assay (AID 624044; calls by dose curve; note: nearly all actives have a fitted effect of over 15% in size; note: potency is the fitted concentration of half-maximal effect)
# Summary of the method: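 Beta-lactamase reporter under a PMP22 intronic regulatory element in stable S16 rat Schwann cells; 24 h compound exposure. 460 nm blue signal normalized between DMSO (0%) and potassium clavulanate, with 535 nm FRET tracking viability; curves classed by r2 and response.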
# [5] = biological target: Glutaminase kidney isoform, mitochondrial (Homo sapiens) (UniProt O94925); assay: qHTS for Inhibitors of Glutaminase (GLS): LOPAC Validation (AID 624146); note: nearly all actives have a fitted effect of over 60% in size; note: potency is the fitted concentration of half-maximal effect
# Sequence of Glutaminase kidney isoform, mitochondrial (Homo sapiens) (O94925 whole entry, looked up, canonical isoform): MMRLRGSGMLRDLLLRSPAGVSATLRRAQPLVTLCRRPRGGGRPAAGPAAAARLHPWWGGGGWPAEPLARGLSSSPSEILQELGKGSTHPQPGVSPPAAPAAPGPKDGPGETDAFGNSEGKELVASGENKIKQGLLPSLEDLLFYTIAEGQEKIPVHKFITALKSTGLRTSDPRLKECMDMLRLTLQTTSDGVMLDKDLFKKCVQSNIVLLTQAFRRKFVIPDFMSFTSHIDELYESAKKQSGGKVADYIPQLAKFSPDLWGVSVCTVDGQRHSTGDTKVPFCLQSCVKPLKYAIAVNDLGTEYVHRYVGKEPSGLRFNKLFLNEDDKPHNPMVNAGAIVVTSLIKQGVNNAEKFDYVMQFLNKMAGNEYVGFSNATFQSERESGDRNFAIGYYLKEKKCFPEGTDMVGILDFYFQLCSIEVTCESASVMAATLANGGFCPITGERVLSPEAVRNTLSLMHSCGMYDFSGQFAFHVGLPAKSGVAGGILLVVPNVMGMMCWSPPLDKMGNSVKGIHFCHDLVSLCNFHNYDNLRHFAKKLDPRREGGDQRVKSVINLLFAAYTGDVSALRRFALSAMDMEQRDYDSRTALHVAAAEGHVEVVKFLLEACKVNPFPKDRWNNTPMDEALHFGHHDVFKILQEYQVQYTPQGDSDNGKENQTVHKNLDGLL
# Summary of the method: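 Compounds were pin-transferred onto hKGA, after which L-glutamine (1 mM solution) and a detection mix of glutamate oxidase, HRP and Amplex Red were added. Initial and 30 min RT fluorescence reads were collected.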
# [6] = qHTS of Trypanosoma Brucei Inhibitors: LOPAC Validation (AID 624147)
# Summary of the method: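 Assay buffer: 50 mM TEA pH 7.2, 100 mM KCl, 10 mM MgCl2, 0.05% BSA, 0.01% Tween-20. Pyruvate kinase from T. brucei plus substrate met compound, then ADP (130 uM final). Luminescence was read post 45 min RT.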
# [7] = S16 Schwann cell viability assay (CellTiter-Glo assay) (AID 624031); note: nearly all actives have a fitted effect of over 70% in size; note: potency is the fitted concentration of half-maximal effect
# Summary of the method: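 Concentration-effect curves come from CellTiter-Glo luminescence of S16 rat Schwann cells after 24 h compound exposure. Each reading was normalized to DMSO wells (0%) and wells without cells, and curves were ranked by r2 and response magnitude.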
SMILES,Potency [1],Potency [2],Potency [3],Potency [4],Potency [5],outcome [6],Potency [7]
CC(C(=O)O)c1ccc(CC2CCCC2=O)cc1 (stereo not given),inactive,inactive,inactive,inactive,inactive,inactive,
COC(=O)[C@@H](N)Cc1ccc(O)c(O)c1,inactive,inactive,inactive,inactive,,inactive,
CC[N+](C)(C)c1cccc(O)c1,inactive,inactive,inactive,,inactive,inactive,inactive
CC1=NS(=O)(=O)c2cc(Cl)ccc2N1,inactive,inactive,,,inactive,inactive,inactive
C[C@H](CS)C(=O)N1CCC[C@H]1C(=O)O,inactive,inactive,inactive,,inactive,inactive,
CCc1cccc(N(C)C(N)=Nc2cccc3ccccc23)c1,8910 nM (active),inactive,inactive,,inactive,inactive,inactive
CCN1CCC[C@H]1CNC(=O)c1c(O)c(Cl)cc(Cl)c1OC,inactive and 15.8 µM (active),inactive,inactive,,inactive,inactive,inactive
CCn1cc(C(=O)O)c(=O)c2cc3c(cc21)OCO3,inactive,inactive,inactive,,inactive,inactive,inactive
O=C(O)CN(CCOCCOCCN(CC(=O)O)CC(=O)O)CC(=O)O,inactive,inactive,inactive,,inactive,inactive,inactive
CC(C)NNC(=O)c1ccncc1,inactive,inactive,inactive,,inactive,inactive,inactive
CCCOc1ccccc1-c1nc2n[nH]nc2c(=O)[nH]1,inactive,inactive,inactive,,inactive,inactive,inactive
COC(=O)C1=C(C)NC(C)=C(C(=O)OC(C)(C)CN(C)CCC(c2ccccc2)c2ccccc2)C1c1cccc([N+](=O)[O-])c1 (stereo not given),891 nM (active),inactive,22.8 µM (active),inactive,inactive,inactive,
NC(Cc1ccc(Cl)cc1)C(=O)O (stereo not given),inactive,inactive,inactive,,inactive,inactive,inactive
CCN(Cc1ccncc1)C(=O)C(CO)c1ccccc1 (stereo not given),inactive,inactive,,inactive,inactive,inactive,inactive
CC(=O)Oc1cc(C(C)C)c(OCCN(C)C)cc1C,inactive,inactive,inactive,,inactive,inactive,inactive
Cc1ccc(=O)n(-c2ccccc2)c1,inactive,inactive,inactive,,inactive,inactive,inactive
CCCCNc1c(C(=O)OCC)c(C)nc2c1cnn2CC,inactive,inactive,,inactive,inactive,inactive,
C[C@]12CCC(=O)C=C1CC[C@@H]1[C@@H]2CC[C@@]2(C)[C@H]1CC[C@]2(O)C(=O)CO,inactive,inactive,inactive,,inactive,inactive,inactive
O=C(O)CN(CCN(CC(=O)O)CC(=O)O)CCN(CC(=O)O)CC(=O)O,inactive,inactive,,,inactive,inactive,inactive
COc1cc(C(=O)OCCCN2CCCN(CCCOC(=O)c3cc(OC)c(OC)c(OC)c3)CC2)cc(OC)c1OC,10 µM (active) and inactive,inactive,,15.8 µM (active),inactive,inactive,
NCCCNCCSP(=O)(O)O,inactive,inactive,inactive,,inactive,inactive,inactive
CN(C)CCOC(=O)COc1ccc(Cl)cc1,inactive,inactive,inactive,,inactive,inactive,inactive
CCCC(C(=O)OCCN(CC)CC)(c1ccccc1)c1ccccc1,11.2 µM (active) and 10 µM (active),inactive,inactive,inactive,inactive,inactive,
Brc1c(NC2=NCCN2)ccc2nccnc12,inactive,inactive,inactive,,,inactive,inactive

SMILES,Potency [1],Potency [2],Potency [3],Potency [4],Potency [5],outcome [6],Potency [7]
NC/C=C/C(=O)O,inactive,,inactive,,inactive,inactive,inactive
Cc1scc2c1N(C(=O)CN1CCN(C)CC1)c1ccccc1NC2=O,inactive,,,,inactive,inactive,inactive
c1cnc(N2CCN(Cc3ccc4c(c3)OCO4)CC2)nc1,inactive,,inactive,inactive,,inactive,inactive
CCCN1C[C@H](CSC)C[C@@H]2c3cccc4[nH]cc(c34)C[C@H]21,12.6 µM (active) and 2 µM (active),,inactive,inactive,inactive,inactive,inactive
CCNC(=O)N1CCN(CCCC(c2ccc(F)cc2)c2ccc(F)cc2)CC1,56.2 nM (active),,1.44 µM (active),,inactive,inactive,
COCCc1ccc(OCC(O)CNC(C)C)cc1 (stereo not given),inactive,inactive,,,inactive,inactive,
Cc1nc2sccn2c(=O)c1CCN1CCC(=C(c2ccc(F)cc2)c2ccc(F)cc2)CC1,70.8 nM (active),,,inactive,inactive,inactive,inactive
CN(C)CCCN1c2ccccc2Sc2ccccc21,3.98 µM (active) and 10 µM (active),inactive,,,,inactive,
Cc1cc(C)c(/C=C2\C(=O)Nc3ccccc32)[nH]1,25.1 µM (active) and 7.94 µM (active),,inactive,inactive,inactive,inactive,inactive
CCN(CC)CCCN(c1ccccc1)C1Cc2ccccc2C1,794 nM (active),,16.1 µM (active),,inactive,inactive,14.4 µM (active)
COC(=O)[C@H]1[C@H]2C[C@@H]3c4[nH]c5cc(OC)ccc5c4CCN3C[C@H]2C[C@@H](OC(=O)c2cc(OC)c(OC)c(OC)c2)[C@@H]1OC,2.82 µM (active) and 5.01 µM (active) and 794 nM (active),,,inactive,10 µM (active),inactive,inactive
CN(C)C(=O)Oc1ccc[n+](C)c1,inactive,,inactive,,inactive,inactive,
Cc1nnc(SCC2=C(C(=O)O)N3C(=O)[C@@H](NC(=O)Cn4cnnn4)[C@H]3SC2)s1,inactive,,inactive,,inactive,inactive,inactive
CCCN(CCC)C(=O)C(CCC(=O)O)NC(=O)c1ccccc1 (stereo not given),inactive,,,,inactive,inactive,
Nc1nc(N)c2nc(-c3ccccc3)c(N)nc2n1,inactive,,inactive,,inactive,inactive,inactive
Cc1cccc(C)c1NC(=O)C(C)N (stereo not given),inactive,,,,inactive,inactive,
CNCCC(Oc1ccccc1OC)c1ccccc1 (stereo not given),12.6 µM (active) and 6.31 µM (active),,inactive,inactive,inactive,inactive,inactive
CCOC(=O)C1=C(C)NC(C)=C(C(=O)OC)C1c1cccc([N+](=O)[O-])c1 (stereo not given),inactive,,,inactive,inactive,inactive,inactive
C[n+]1cc2c3c(ccc2c2ccc4cc5c(cc4c21)OCO5)OCO3,inactive,,8.09 µM (active),15.8 µM (active),,inactive,3.22 µM (active)
CNCCCN1c2ccccc2CCc2ccccc21,inactive,inactive,,,inactive,inactive,
CC(=O)OC(C)C[N+](C)(C)C (stereo not given),inactive,,,,inactive,inactive,
CC(=O)[C@]1(O)Cc2c(O)c3c(c(O)c2[C@@H](O[C@H]2C[C@H](N)[C@H](O)[C@H](C)O2)C1)C(=O)c1ccccc1C3=O,10000 nM (active),,inactive,0.0999 µM (active),inactive,inactive,32.2 µM (active)
C[N+](C)(C)CCCCCCCCCC[N+](C)(C)C,inactive,,inactive,,inactive,inactive,inactive
CCCNC(C)C(=O)Nc1ccccc1C (stereo not given),inactive,,,,inactive,inactive,

SMILES,Potency [1],Potency [2],Potency [3],Potency [4],Potency [5],outcome [6],Potency [7]
C=CCc1ccccc1OCC(O)CNC(C)C (stereo not given),inactive and 11.2 µM (active),,inactive,,inactive,inactive,inactive
CCn1ccnc1CC1COc2ccccc2O1 (stereo not given),inactive,,inactive,,inactive,inactive,inactive
COc1ccc(CCN(C)CCCC(C#N)(c2cc(OC)c(OC)c(OC)c2)C(C)C)cc1OC (stereo not given),11.2 µM (active) and 2 µM (active),,inactive,,inactive,inactive,inactive
C[N+](C)(C)CCOC(N)=O,inactive,,inactive,,inactive,inactive,inactive
CC(=O)OCC1=C(C(=O)O)N2C(=O)[C@@H](NC(=O)Cc3cccs3)[C@H]2SC1,inactive,,inactive,inactive,inactive,inactive,inactive
Cc1nc2c([nH]1)c(=O)n(C)c(=O)n2Cc1ccco1,inactive,,,,inactive,inactive,inactive
C#CCN(C)CCCOc1ccc(Cl)cc1Cl,12600 nM (active),,inactive,inactive,inactive,inactive,
CN(C(=O)CCCOc1ccc2[nH]c(=O)ccc2c1)C1CCCCC1,inactive,,,inactive,inactive,inactive,inactive
O=C(O)CP(=O)(O)O,inactive,,inactive,,inactive,inactive,inactive
CCn1nc(C(=O)O)c(=O)c2cc3c(cc21)OCO3,inactive,,inactive,inactive,inactive,inactive,inactive
CCN(CC)CCNC(=O)c1cc(S(C)(=O)=O)ccc1OC,,inactive,inactive,,inactive,inactive,inactive
O=C(CCCN1CCC(O)(c2cccc(C(F)(F)F)c2)CC1)c1ccc(F)cc1,,inactive,inactive,,inactive,inactive,
CCCCCCCC/C=C\CCCCCCCC(=O)NCc1ccc(O)c(OC)c1,,,4.55 µM (active),12.6 µM (active),,inactive,inactive
CN(C)CCN(Cc1cccs1)c1ccccn1,,inactive,inactive,,inactive,inactive,
CC(C)NCC(O)c1cc(O)cc(O)c1 (stereo not given),inactive,,,,7.08 µM (active),inactive,
CCN(CC)CCNC(=O)c1ccc(NC(C)=O)cc1,,,inactive,,inactive,inactive,inactive
C[C@@H](O)[C@H]1C(=O)N2C(C(=O)O)=C(SCCN=CN)C[C@H]12,,,,,,inactive,
CC(C)[N+](C)(CCOC(=O)C1c2ccccc2Oc2ccccc21)C(C)C,,inactive,inactive,,inactive,inactive,inactive
CCCN(CCC)CCc1cccc2c1CC(=O)N2,,inactive,inactive,,inactive,inactive,inactive
O=C1CC2(CCCC2)CC(=O)N1CCCCN1CCN(c2ncccn2)CC1,,,inactive,,inactive,inactive,inactive
NC(=O)c1cn(Cc2c(F)cccc2F)nn1,,,inactive,,inactive,inactive,inactive
CCc1c(C)[nH]c2c1C(=O)C(CN1CCOCC1)CC2 (stereo not given),inactive,,,,,inactive,
CC1=C(C)C(=O)C(CCCCC#CCCCC#CCO)=C(C)C1=O,,,,inactive,11.2 µM (active),inactive,
